Shown is part of a subset that was picked to be rich in hits.
BAP1 block: inhibitors of human BAP1 deubiquitinase. Q92560. recombinant BAP1, Ub-AMC hydrolysis fluorescence kinetic; active compounds read low. calls only at 20 µM. 72,000 tested, 0.48% active;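 active = activity remaining at or below 50% of control, provided the compound also passes the data quality filters; inactive = the rest, including low values that fail the filters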;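 note: 100% = DMSO wells rate and 0% = substrate alone blank rate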
Target sequence (Q92560 whole entry, looked up): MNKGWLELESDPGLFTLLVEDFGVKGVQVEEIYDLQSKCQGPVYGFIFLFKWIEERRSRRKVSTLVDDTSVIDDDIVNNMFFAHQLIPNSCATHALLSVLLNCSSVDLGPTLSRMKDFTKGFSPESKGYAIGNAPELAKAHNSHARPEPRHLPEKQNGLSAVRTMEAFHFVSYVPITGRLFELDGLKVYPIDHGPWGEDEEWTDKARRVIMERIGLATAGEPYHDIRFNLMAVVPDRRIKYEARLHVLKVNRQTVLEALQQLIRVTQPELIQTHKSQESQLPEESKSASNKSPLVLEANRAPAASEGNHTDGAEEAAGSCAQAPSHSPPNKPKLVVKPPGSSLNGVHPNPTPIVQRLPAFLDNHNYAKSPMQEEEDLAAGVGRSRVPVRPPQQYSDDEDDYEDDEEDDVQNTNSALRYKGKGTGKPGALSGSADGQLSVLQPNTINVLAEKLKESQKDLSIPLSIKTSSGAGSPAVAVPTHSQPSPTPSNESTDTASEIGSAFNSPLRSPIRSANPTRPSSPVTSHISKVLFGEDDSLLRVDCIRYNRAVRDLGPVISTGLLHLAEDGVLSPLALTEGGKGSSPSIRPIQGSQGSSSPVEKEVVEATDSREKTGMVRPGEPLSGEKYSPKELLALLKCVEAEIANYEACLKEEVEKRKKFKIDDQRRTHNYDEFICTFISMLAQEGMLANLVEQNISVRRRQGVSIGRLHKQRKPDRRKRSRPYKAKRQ
D1 mod: D1 dopamine receptor (human) allosteric modulation | HEK293 D1, CRE-luciferase, dopamine EC30 potentiation; actives deviate in either direction | B-score at 10 µM | 58,000 tested, 5.9% active;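 active = luminescence count or its row- and column-corrected plate score outside the 99.7% band of the plate's sample wells, on either side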
DAT uptake mod: changed human dopamine transporter uptake under cocaine IC80. 110,000 tested, 1.3% active. AID 449768. LLC-PK1 hDAT cells, [14C]-dopamine uptake with cocaine IC80; actives deviate in either direction. Q01959. B-score at 10 µM;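 active = Z score or B-score, a plate-position-corrected score, falls beyond the plate's 99.7% confidence bounds, in either direction; inactive = both scores lie inside the 99.7% bounds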;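 note: scored against the spread of the other compound wells on the same plate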
* hit, by the source's call; i = inactive; . = no result given; ! = not active in a repeat.

SMILES | BAP1 block | D1 mod | DAT uptake mod
COC(=O)C1=C(C)N(C)C(C)=C(C(=O)OC)C1c1ccsc1 | i | -2 | -0.014
COc1ccc2c(=O)c(-c3ccc(OC)c(OC)c3)coc2c1 | . | . | 2.2
c1ccc(CN2CCN(c3nc(-c4ccccc4)nc4ccccc34)CC2)cc1 | . | . | -0.099
COc1ccc(N2C(=O)CC(N3CCN(C(=O)c4ccccc4)CC3)C2=O)cc1 (stereo not drawn) | i | . | .
CCN(CC)c1ccc(NC(=O)c2ccc(Br)o2)cc1 | i | -3.5 | 0.4
C=CCNC(=S)NNC(=O)c1ccccc1 | . | . | -0.035
COc1cccc(-c2cc(C(N)=O)on2)c1 | i | . | .
Brc1ccc2nc(Nc3ccccn3)nc(-c3ccccc3)c2c1 | i | . | .
Clc1ccc(-c2nnc(SCc3ccon3)o2)c(Cl)c1 | i | -4.7* | 1.3
O=C(NCc1nc2ccccc2[nH]1)C1=C[C@H](C2CCCCC2)C[C@H](OCCCCO)O1 | . | . | 1.9*
C=C(C)Cn1c(SCC)nc2ccccc2c1=O | i | 5 | -0.81
O=C1c2cc(S(=O)(=O)N3CCOCC3)cc([N+](=O)[O-])c2-c2c1cc(S(=O)(=O)N1CCOCC1)cc2[N+](=O)[O-] | i | . | .
Cc1cccc(-c2nnc(SCc3ccccc3)o2)c1 | . | . | 1.4
CCOC(=O)c1ccc(Oc2nc(NC)nc(Nc3ccccc3)n2)cc1 | . | . | -1.1
CCOC(=O)CSc1nnc2n(Cc3ccccc3)c(=O)c3c4c(sc3n12)CCC4 | i | . | -1.5*
O=C(Oc1ccc2ccc(=O)oc2c1)c1cccc([N+](=O)[O-])c1 | i | . | .
Cc1nc2sc(C(c3ccc(Br)cc3)N3CC(C)OC(C)C3)c(O)n2n1 (stereo not drawn) | i | 0.84 | 2.6*
O=C(CCC1CCCC1)Nc1ccc(S(=O)(=O)N2CCOCC2)cc1 | i | . | .
COc1ccccc1-c1csc(NC(=O)c2ccc(S(=O)(=O)N3CCCCC3)cc2)n1 | i | . | .
O=C(CC1CCCC1)OCn1nnc2ccccc2c1=O | i | -0.74 | -0.17
CCCc1ccc(-c2ccc(C(=O)Nc3ccc(C)cc3)cc2)nc1 | i | . | .
Cc1nnc2n(Cc3ccccc3)c(=O)c3c4c(sc3n12)CCCC4 | i | 6.3* | .
COc1ccc(OC)c(N(CC(=O)Nc2cccnc2)S(=O)(=O)c2ccc(OC)c(OC)c2)c1 | i | . | -2.7*!
O=C1C(Nc2cccc(O)c2)=C(N2CCCCC2)C(=O)c2ccccc21 | . | . | -2.7*
COc1ccc(C2N(c3cc(Cl)ccc3OC)C(=O)C3CCCN32)cc1 (stereo not drawn) | i | -0.18 | -0.57
SMILES | BAP1 block | D1 mod | DAT uptake mod
O=C(Nc1ccccc1Cl)NC1(C(=O)N2CCCC2)CCCCC1 | . | . | -8.9*
O=C(Cc1cccs1)N1CCC(c2nc3c(nnn3Cc3ccc(F)cc3)c(=O)[nH]2)CC1 | i | -0.11 | 1.8
COc1ccc(OCc2nnc3n2N=C(c2ccc(C)cc2)CS3)cc1 | i | 1.5 | 0.27
CC(C)COc1ccc(C(=O)NCc2ccco2)cc1 | . | 0.065 | -7.8*
Cc1cc(OCC(O)CN2CCN(c3ccc(F)cc3)CC2)cc(C)c1Cl (stereo not drawn) | i | . | .
CCO[C@H]1OC(C(=O)NCc2nc3ccccc3[nH]2)=C[C@@H](c2ccccc2)[C@@H]1CCCO | . | . | -0.46
Cc1ccc(NC(=O)Cn2c3ccccc3c(=O)c3ccccc32)cc1C | i | . | .
O=C(CSc1nnc(-c2ccc(F)cc2)o1)Nc1ccccc1N1CCOCC1 | . | . | 3.3*
Cn1c(=O)c2c(nc(NCCO)n2Cc2cccc3ccccc23)n(C)c1=O | i | . | .
Cn1c(CNc2nc3ccccc3n2C)nc2ccccc21 | i | -0.3 | 0.73
Cc1cc(N2CCCCC2)nc2ccc(NC(=O)c3ccc(Br)o3)cc12 | . | . | 0.41
CCOC(=O)C1C(=O)CC(C)(O)C(C(=O)OCC)C1c1cccc([N+](=O)[O-])c1 (stereo not drawn) | i | . | .
CCCc1ccc(Oc2cn[nH]c2-c2ccc(O)cc2O)cc1 | i | -4.9* | -0.038
Nc1nc(F)cc(Oc2ccc(F)cc2)n1 | i | . | .
CCOC(=O)N1CCN(Cc2cc(=O)oc3cc4c(cc23)CCC4)CC1 | i | . | 1.8
Cc1ccc2c(c1)-c1c(cnn1CC(=O)N1CCCN(Cc3ccccc3F)C1)CO2 | i | -2.9* | -0.37
CCn1nc(C(=O)OCC(=O)c2c[nH]c3ccccc23)c2ccccc2c1=O | i | -3.2* | -0.11
Cc1cc(C)n(-c2nncc(-c3ccccc3)n2)n1 | i | -0.018 | 0.94
O=C(Nc1ccc(F)cc1)c1ccc([N+](=O)[O-])o1 | i | . | .
COc1ccccc1/C=C/C(=O)c1cc(Br)ccc1OC(=O)c1ccco1 | . | . | 2.6*
CCOC(=O)c1ccc(NC(=O)c2nn(CC)cc2Br)cc1 | i | 0.44 | 0.29
C=CCc1ccccc1OCCCCN1CCCC1 | i | -3* | -1.2
CCCCNC(=O)C1c2ccccc2C(=O)N(c2ccc(OC)cc2)C1c1ccc(OC)cc1 (stereo not drawn) | . | . | -7.8*
Cc1ccc(S(=O)(=O)Nc2ccc3nc(-c4cccn4C)[nH]c3c2)cc1 | i | 0.42 | -2.9*
Cc1cc2nc(SCCN3CCCC3)[nH]c2cc1C | i | . | -7.8*
SMILES | BAP1 block | D1 mod | DAT uptake mod
COc1ccc(C(=O)N=c2nc3ccccn3s2)cc1 | i | -4.8* | 0.2
CCOC(=O)CCN(Cc1cccs1)S(=O)(=O)c1ccc(F)cc1 | i | -0.7 | 1.3
Cc1nc2ccc3nc(NC(=O)c4ccc(C#N)cc4)sc3c2s1 | i | . | .
COc1ccc(Cl)cc1N1C(=O)C2CCCN2C1c1sccc1C (stereo not drawn) | i | -2.4* | 1.3
CN1C(=O)CC(N2CCN(C(=O)CN3CCCC3)CC2)C1=O (stereo not drawn) | i | -2.7* | 0.25
CC(C)(C)c1ccc(C(=O)Nc2nnc(-c3ccc(F)cc3)s2)cc1 | i | . | .
COc1ccc(NC(=O)CSc2nc3ccccc3c(=O)n2CCNC(C)=O)c(OC)c1 | i | 0.018 | 0.13
CC(=NCc1ccco1)c1c(C)[nH]n(-c2nc3ccccc3s2)c1=O | . | 0.9 | 0.25
CCOc1ccc(C(=O)Nc2ccc(N3CCN(C)CC3)cc2)cc1Br | i | -6.4* | .
Cc1oc2ccc(NS(=O)(=O)c3cccc([N+](=O)[O-])c3)cc2c1C(=O)OC(C)C | i | . | .
Cc1cc(OCC(=O)Nc2ccc(S(=O)(=O)N3CCN(C)CC3)cc2)cc(C)c1Cl | i | -6.5* | -0.2
OCCCn1c(C(CO)Nc2nc(-c3ccc(Cl)cc3)cs2)nc2ccccc21 (stereo not drawn) | . | . | 2.5*
O=C(CSc1ncccc1-c1nc2ccccc2[nH]1)NCc1ccco1 | i | -2 | 0.44
CCOC(=O)CNC(=O)CSc1ncnc2c1cnn2-c1ccc(OC)cc1 | i | -2.8* | 0.19
CCCC(=O)Nc1ccc(-c2nc3cc(C)ccc3o2)cc1 | i | -5.1* | 0.31
CN1CCN(CCCNC(=O)c2cc3c(-c4ccc(Cl)cc4)nn(C)c3s2)CC1 | i | -2* | 0.44
COc1ccc(S(=O)(=O)CC(O)CN2CCCC2=O)cc1 (stereo not drawn) | . | . | -1.6
COc1ccc(Cn2nnnc2C(c2cccs2)N2CCN(c3ccccc3)CC2)cc1 (stereo not drawn) | i | -0.38 | -0.39
Nc1ccc(C(=O)Nc2nc3ccc4ccccc4c3s2)cc1 | i | . | .
Cc1ccc(-n2nc3cc(C)c(NC(=O)c4ccc(Br)cc4)cc3n2)cc1 | i | . | .
CCCOc1ccc(OC(=O)c2cccc(C(=O)OC)n2)cc1 | i | . | .
CCn1c(NC2CCCCC2)nc2ccccc21 | i | -3.4* | 0.41
